Bioassay records from PubChem.
This is one part of a sample in which hits are shown more often than they occur.
LmPK inhibitor = inhibitors of Leishmania mexicana pyruvate kinase; Q27686; 290,000 tested, 0.37% active; Potency, µM (doses to about 57.5 µM), for the others: at the highest dose activity change, negative = inhibition, most hits filed as inhibitors; purified LmPK, Kinase-Glo ATP luminescence, 1 h; also: potency is read from the fitted curve at half-maximal effect; % is scaled to controls: 0 for no effect and ±100 for the full control effect
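Pyruvate kinase activity monitored as ATP production (luciferase luminescence). Conditions: 0.1 nM enzyme, 0.5 mM PEP, 0.1 mM ADP, 1 h, RT; normalized against uninhibited and no-enzyme wells.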
FBPA Giardia inh = inhibitors of Giardia lamblia fructose-1,6-bisphosphate aldolase. 290,000 tested, 0.71% active. Potency, µM (highest dose often 59.6 µM), without a hit: at the top dose activity, negative = inhibition, usual class: inhibitors. A8B2U2. purified Giardia FBPA. AID 2451; also: potency is read from the fitted curve at half-maximal effect; % is scaled to controls: 0 for no effect and ±100 for the full control effect; nearly all actives have a fitted effect of over 55% in size
Target sequence (A8B2U2 whole entry, looked up): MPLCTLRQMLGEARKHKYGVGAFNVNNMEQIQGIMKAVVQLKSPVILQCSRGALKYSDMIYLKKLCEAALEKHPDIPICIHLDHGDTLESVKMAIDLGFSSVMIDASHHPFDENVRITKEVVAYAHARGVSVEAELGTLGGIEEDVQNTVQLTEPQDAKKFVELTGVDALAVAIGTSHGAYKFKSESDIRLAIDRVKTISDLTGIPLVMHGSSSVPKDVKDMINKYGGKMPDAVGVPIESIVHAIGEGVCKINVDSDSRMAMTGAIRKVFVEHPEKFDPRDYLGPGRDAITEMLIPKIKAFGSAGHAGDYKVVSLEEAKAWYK
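Giardia FBPA (40 nM reagent) was preincubated 10 min at RT with compound (up to 57.5 uM final), then substrate plus GAPDH/TPI/NAD/arsenate coupling system with diaphorase/resazurin was added; resorufin fluorescence (525/598 nm) was read after 20 min.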
RE007 growth inh = less growth of the S. pombe RE007 Vpr strain. 360,000 tested, 0.21% active. Potency, µM (highest dose often 92.2 µM), inactives show at the top dose activity change, negative = less growth, hits mostly inhibitors. AID 651644. S. pombe RE007 Vpr strain, BacTiter-Glo ATP luminescence, 24 h; active = well fitted falling curve with a large enough effect; inconclusive = small, poorly fitted or top-dose-only effect; inactive = no such curve, though single readings can be large or run the other way; also: potency is read from the fitted curve at half-maximal effect; % is scaled to controls: 0 for no effect and ±100 for the full control effect; nearly all actives have a fitted effect of over 50% in size
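Fission yeast RE007 carrying one integrated HIV-1 vpr copy, seeded at OD 0.01 in PMG+AL medium with 23 nL pinned compound. Grown 24 h at 30 degrees; viability read by BacTiter-Glo luminescence after 5 min.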
Tb PYK inh = T. brucei pyruvate kinase inhibition; AID 624173; Q57TT1; 410,000 tested, 0.12% active; TbPYK enzyme, Kinase-Glo Plus ATP luminescence, 45 min; Potency, µM (highest dose often 76.8 µM), for the others: at the top dose activity, negative = inhibition, most hits filed as inhibitors; also: potency is read from the fitted curve at half-maximal effect; % is scaled to controls: 0 for no effect and ±100 for the full control effect; nearly all actives have a fitted effect of over 50% in size
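Screened from lowest to highest concentration, compounds were pinned into TbPYK/substrate mixtures, and ADP (130 uM final) was added. Plates sat at room temperature for 45 min prior to Kinase-Glo Plus detection by luminescence.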
Shiga toxin inh = blocks Shiga toxin action in Vero cells; AID 2315; 290,000 tested, 9.2% active; inhibition, % at 38.7 µM; Vero cells, Shiga toxin protein synthesis inhibition reporter; in the data active = inhibition mostly above about 28%, no sharp cut-off; inactive = mostly below about 43%; also: 0% is about no effect
CHX counter = counter-screen hit for Shiga toxin inhibitors, cycloheximide | cell reporter, cycloheximide protein synthesis inhibition counterscreen | max response, % | 300,000 tested, 12% active; in the data active = max response mostly above about 13%, no sharp cut-off; inactive = mostly below about 14%; also: read at 38.3 µM for the half of the compounds with a filed dose; 0% is about no effect
Active calls of the source: *; ? = inconclusive; · = not tested or not shown; + = active, no number; [ ] = another dose, or the depositor's remark. Unless noted, calls follow the shape of the dose curve; as a rule, active = well fitted curve in the direction sought with a large enough effect; inconclusive = small, poorly fitted or top-dose-only effect, or another doubt; inactive = no such curve, though single readings can be large; an effect the other way counts as inactive or inconclusive.

SMILES	LmPK inhibitor	FBPA Giardia inh	RE007 growth inh	Tb PYK inh	Shiga toxin inh	CHX counter
Cc1ccc(NC(=O)Nc2ccc(F)cc2)nc1	3%	2%	-8%	3%	65*	47*
Cc1ccc(C2c3c(-c4cc(C)ccc4O)n[nH]c3C(=O)N2Cc2ccco2)cc1 (centres undefined)	·	·	·	-14%	·	·
COc1cccc(-c2cc(C(F)(F)F)n3ncc(C(=O)OC(C)C)c3n2)c1	·	·	·	2%	·	·
COc1cc(C(=O)NC2=NCCS2)cc(OC)c1OC	2%	-2%	17%	2%	14	-3
COc1ccc(-c2cccc(NS(=O)(=O)c3cc(C)c(Cl)cc3C)c2)nn1	·	·	·	0%	·	·
Cc1cc(C(=O)NCc2ccco2)no1	0%	0%	-9%	-8%	59	7
COc1cccc(/C(C)=N/NC(=O)c2ccc(N(C)C)cc2)c1	?	1%	9%	-3%	69*	33*
Cc1cc(C)cc(N2C(=O)CC(Sc3ccccc3C(=O)O)C2=O)c1 (centres undefined)	-3%	7%	11µM*	-11%	-3	-2
COc1ccc(S(=O)(=O)NCCc2sc(-c3cccc(C)c3)nc2C)cc1	·	·	·	-6%	·	·
Nc1c(Cl)ncnc1N/N=C/c1ccnc2ccccc12	-4%	-11%	-5%	-1%	20	10
COc1ccc2c(c1)C(=O)[C@@H](OC(=O)Nc1ccc(C)c(Br)c1)[C@H](c1ccc(OC)c(Br)c1)O2	·	-4%	·	·	·	·
CCN(CC)/C(Sc1ccccc1)=C(\C(Cl)=C(Cl)Cl)[N+](=O)[O-]	-12%	-16%	1%	4%	7	11
N#Cc1cccc(NC(=O)CSc2ccccc2)c1	0%	3%	10%	1%	3	9.1*
COc1ccc2c(c1)C(=O)CC(c1ccccc1F)O2 (centres undefined)	1%	-4%	-13%	-4%	36*	13*
COc1ccc(C(=O)N[C@H](C(=O)Nc2ccc(OC)nc2)C(C)C)cc1	2%	-18%	24%	-6%	23	15*
O=C(Nc1cccc(Cl)c1)c1ccc(NCC2CCCO2)c([N+](=O)[O-])c1 (centres undefined)	4%	4%	9%	-3%	-11	-3
O=C(NN=C(Cc1ccccc1)Cc1ccccc1)c1ccccc1O	2%	?	-21%	-1%	18	11
CCOC(=O)c1ccccc1NC(=O)CSc1nccn1C	0%	-4%	-7%	6%	9	7
O=C(O)c1ccc2c(c1)C(=O)N(c1cccc(C(=O)/C=C/c3ccccc3)c1)C2=O	4%	11%	-9%	0%	52*	28*
O=C(Nc1c(C(=O)c2ccc(F)cc2)oc2ccccc12)c1cc(-c2ccccc2)on1	·	·	·	2%	·	·
CCOc1ccc(-n2nc(CO)c(C(=O)NCC(c3ccccc3)c3ccccc3)n2)cc1	·	·	·	-2%	·	·
C/C(CC(=O)Nc1c(C)cc(C)cc1C)=N\NC(=O)OC(C)(C)C	1%	3%	0%	-7%	79*	25*
COc1ccc(NC(=O)c2ccc(-c3ccc([N+](=O)[O-])cc3)o2)cc1	0%	-23%	4%	-4%	28	9
S=C(Nc1ccc(Cl)cc1Cl)N1CCOCC1	2%	-1%	1%	-18%	-11	-1
Cc1cc(C(=O)CS(=O)(=O)c2ccccc2)cc(C)c1O	-9%	-3%	-9%	-6%	44*	19*
SMILES	LmPK inhibitor	FBPA Giardia inh	RE007 growth inh	Tb PYK inh	Shiga toxin inh	CHX counter
Cc1ccc(NC(=O)C2CCCN(S(=O)(=O)c3ccc4[nH]c(=O)ccc4c3)C2)cc1Cl (centres undefined)	·	·	·	3%	·	·
Nn1cnnc1SCC(=O)Nc1ccc(C2CCCCC2)cc1	0%	7%	-18%	3%	81*	50*
Cc1ccc(-n2ncc3c(NCc4ccccc4)ncnc32)cc1C	·	·	·	-2%	·	·
O=C(Oc1ccc(/C=N/Nc2nc(N3CCCCC3)nc(N3CCCCC3)n2)cc1)c1ccco1	-3%	1%	5%	2%	-25	5
O=C(Nc1nnc2n1CCS2)c1cc(C(F)(F)F)cc(C(F)(F)F)c1	·	·	·	-2%	·	·
c1ccc(-c2noc(-c3cccc4ccccc34)n2)nc1	?	-6%	-35%	1%	41*	43*
OCC1(Cc2ccccc2)CCN(Cc2cnc(-c3ccc(Cl)cc3)nc2)CC1	-3%	1%	-22%	4%	91*	39*
Cc1[nH]c2ccccc2c1/C=N/NC(=O)c1ccc(N)cc1	0%	-6%	2%	-5%	6	20
Clc1cccc(Cl)c1CSc1nnc(/C=C/c2ccccc2)o1	0%	-1%	-7%	2%	76	5
Cc1ccc(SCC(=O)O/N=C(\N)c2ccncc2)cc1	0%	-1%	-10%	4%	41	37*
Cc1nn(-c2ccccc2)c(C)c1C(=O)OCC(=O)N(C)C1CCS(=O)(=O)C1 (centres undefined)	-28%	5%	-17%	2%	61*	33*
CO[C@H]1COC(=O)[C@@H](Cc2ccccc2)NC(=O)[C@@H](C)COC(=O)C/C=C\[C@@H]1C	·	4%[12.9 µM]	·	·	·	·
COc1cccc2c1ncc1c(-c3ccc(C)cc3)nn(-c3ccc(F)cc3)c12	·	·	·	0%	·	·
COc1ccc(CC(=O)O/N=C(\N)c2ccncc2)cc1	5%	3%	-8%	-3%	82*	15*
COc1ccc(-c2cc(C(=O)NCc3ccco3)c3ccccc3n2)cc1	0%	-1%	8%	-9%	27	14*
Cc1ccc(CSc2nnc(-c3ccco3)o2)cc1	1%	7%	14%	-8%	107*	33*
COc1ccccc1-c1nc(-c2ccncc2)no1	?	4%	-8%[3.69 µM]	·	79*	32*
Cc1cc(C)c(C#N)c(SCC(=O)Nc2ccc3c(c2)OCO3)n1	0%	-2%	-5%	1%	28*	26*
CC(=O)c1cccc(NC(=O)NNC(=O)c2ccc3ccccc3c2)c1	-3%	3%	-13%	29%	-5	1
CC(C)Sc1nnc([C@@H](N)Cc2ccccc2)o1	6%	14%	13%	-2%	35	43*
CCOC(=O)c1cc(NC(=O)c2ccccc2)c(=O)n2c1oc1ccc(Cl)cc12	·	·	·	-15%	·	·
O=C(NCc1ccccc1)c1cnc2sc(N3CCCC3)nn2c1=O	·	·	·	-2%	·	·
O=C1CC(c2ccco2)Sc2nc3ccccc3n21 (centres undefined)	-11%	0%	?	-13%	82*	36*
Cc1nnc(SCC(=O)c2ccc(Br)cc2)s1	-1%	-3%	-15%	6%	41	19*
N/C(=N\OC(=O)Cc1cccs1)c1ccc(Br)cc1	1%	5%	-4%	4%	81*	50*
Cc1ccc(Nc2ncnc3sc(C)c(C)c23)cc1	1%	-2%	2%	-1%	79*	24*
